Experimental data taken from PubChem BioAssay.
Results filed as inconclusive are left out. Calls of active or inactive are those of the source. Unless noted, the limit is not given here; nearly all actives have AC50 up to about 26 µM.

Key:
[1] = growth inhibition of DIPG glioma cells, dose response, cell-based, SU-DIPG-XVII, MIPE5.0, CellTiter-Glo, qHTS (AID 1347060); conditions: SU-DIPG-XVII viability, CellTiter-Glo ATP luminescence;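 as to AC50: cells exposed to compound for 48 hours before viability readout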
[2] = growth inhibition of DIPG glioma cells, dose response, cell-based, SU-DIPG-XIII, MIPE5.0, CellTiter-Glo, qHTS (AID 1347064; cut-off not given, nearly all actives have AC50 up to about 23 µM;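 as to AC50: cells exposed to compound for 48 hours before the viability read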); conditions: SU-DIPG-XIII viability, CellTiter-Glo ATP luminescence
[3] = viability loss in pontine glioma line – cell-based, SU-DIPG-XXV, MIPE5.0, CellTiter-Glo, qHTS, dose response (AID 1347065); conditions: CellTiter-Glo ATP luminescence;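 also: cells exposed to compound for 48 hours before ATP readout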
[4] = SU-DIPG-XXV glioma cell viability, MIPE5.0 library, qHTS (AID 1347068; cut-off not given, nearly all actives have IC50 up to about 30 µM;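 as to IC50: cells exposed to compound for 48 hours before viability readout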)
[5] = JHH-DIPG-1 glioma cell viability, MIPE5.0 library, CellTiter-Glo luminescence, qHTS (AID 1347067); conditions: JHH-DIPG-1 glioma viability, CellTiter-Glo ATP luminescence;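 also: cells exposed to compound for 48 hours before readout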
[6] = sensitizers of A549 cells to miR-34 induction, primary screen, imaging, A549 dox-inducible miR-34, nuclei and caspase counts (AID 1347080;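 active = compounds whose cell count with miR-34 switched on is under 0.7 times the count with it off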); conditions: A549 miR-34 inducible, Hoechst nuclei count, 48 h
[7] = survival rescue of mitochondrial mutant cells in low glucose, primary screen, MELAS cybrids, Rieske KO mouse fibroblasts, CellTiter-Glo (AID 1508586;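 active = mean z-score across replicates of 1.96 or higher in either the MELAS or the Rieske mutant cell line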;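 also: z relative to plate mean and SD of compound and empty wells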)
[8] = ovarian cancer cell viability with rucaparib, profiling panel, oncology-focused library, rucaparib conditional (AID 1508598;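 active = normalized viability below 100% at a tested concentration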); conditions: patient-derived ovarian cancer cells, CellTiter-Glo viability, 144 h, stronger effect = lower value
[9] = stronger effect = lower value, cell number ratio, induced over uninduced
[10] = measured here: relative caspase fold change +Dox/-Dox
[11] = measured here: total cells with miR-34 induction, stronger effect = lower value
[12] = measured here: total cells without miR-34 induction
[13] = MELAS cybrid survival, CellTiter-Glo 48 h, stronger effect = higher value
[14] = Rieske KO mouse fibroblast survival, CellTiter-Glo 72 h

COc1cc2c(cc1OC(C)C)[C@H](c1ccc(Cl)cc1)N(c1ccc(N(C)CC3CCC(N4CCN(C)C(=O)C4)CC3)cc1)C(=O)C2 (stereo not given in full)
active: AC50 [1] 26.3 µM | AC50 [2] 20.9 µM | AC50 [3] 26.3 µM | IC50 [4] 29.5 µM

N#Cc1ccnc(N2C(=O)CC[C@H]2C(=O)N(c2cncc(F)c2)[C@H](C(=O)NC2CC(F)(F)C2)c2ccccc2Cl)c1
inactive: outcome [1] | outcome [2] | outcome [3] | outcome [4]

Cc1ccc(-c2nc(N)nc3c2nnn3Cc2cccc(CO[C@H]3CCOC3)n2)o1
inactive: outcome [1] | outcome [2] | outcome [3] | outcome [4]

COc1cccc(OCCCN)c1-c1cc(Nc2cnc(C#N)cn2)n[nH]1
active: AC50 [1] 0.0332 µM | AC50 [2] 0.0742 µM | AC50 [3] 0.059 µM
inactive: outcome [4]

Cc1nc2c(-c3cnc(N)nc3)nc(N3CCOCC3)nc2n1C(C)C
1980: cell count [6, 11]
0.682: fold change [6, 10]
-0.403: z-score [7, 14]
active: AC50 [1] 0.742 µM | AC50 [2] 1.05 µM | AC50 [3] 0.332 µM | AC50 [5] 0.742 µM | z-score [7, 13] 5.52 | viability ([8]; at 0.00122 µM, OCI-P5x cells, with rucaparib 20 µM, 100% = cells with rucaparib alone) 95.6% | viability ([8]; at 0.00488 µM, OCI-P5x cells, with rucaparib 20 µM, 100% = cells with rucaparib alone) 92.3% | viability ([8]; at 0.0195 µM, OCI-P5x cells, with rucaparib 20 µM, 100% = cells with rucaparib alone) 90.3% | viability ([8]; at 0.0781 µM, OCI-C5x cells, with rucaparib 10 µM, 100% = cells with rucaparib alone) 98.8% | viability ([8]; at 0.0781 µM, OCI-P5x cells, with rucaparib 20 µM, 100% = cells with rucaparib alone) 77.8% | viability ([8]; at 0.0781 µM, OCI-P5x cells, without rucaparib) 97.3% | viability ([8]; at 0.313 µM, OCI-P5x cells, with rucaparib 20 µM, 100% = cells with rucaparib alone) 68.3% | viability ([8]; at 0.313 µM, OCI-P5x cells, without rucaparib) 76.9% | viability ([8]; at 1.25 µM, OCI-C5x cells, with rucaparib 10 µM, 100% = cells with rucaparib alone) 69.8% | viability ([8]; at 1.25 µM, OCI-C5x cells, without rucaparib) 54.3% | viability ([8]; at 1.25 µM, OCI-P5x cells, with rucaparib 20 µM, 100% = cells with rucaparib alone) 37.6% | viability ([8]; at 1.25 µM, OCI-P5x cells, without rucaparib) 34.8% | viability ([8]; at 5 µM, OCI-C5x cells, with rucaparib 10 µM, 100% = cells with rucaparib alone) 34.3% | viability ([8]; at 5 µM, OCI-C5x cells, without rucaparib) 32.9% | viability ([8]; at 5 µM, OCI-P5x cells, with rucaparib 20 µM, 100% = cells with rucaparib alone) 13.7% | viability ([8]; at 5 µM, OCI-P5x cells, without rucaparib) 14.6%
2430: cell count [6, 12]
inactive: fold change [6, 9] 0.815 | viability ([8]; at 0.000305 µM, OCI-C5x cells, with rucaparib 10 µM, 100% = cells with rucaparib alone) 117% | viability ([8]; at 0.000305 µM, OCI-C5x cells, without rucaparib) 112% | viability ([8]; at 0.000305 µM, OCI-P5x cells, with rucaparib 20 µM, 100% = cells with rucaparib alone) 108% | viability ([8]; at 0.000305 µM, OCI-P5x cells, without rucaparib) 109% | viability ([8]; at 0.00122 µM, OCI-C5x cells, with rucaparib 10 µM, 100% = cells with rucaparib alone) 120% | viability ([8]; at 0.00122 µM, OCI-C5x cells, without rucaparib) 120% | viability ([8]; at 0.00122 µM, OCI-P5x cells, without rucaparib) 109% | viability ([8]; at 0.00488 µM, OCI-C5x cells, with rucaparib 10 µM, 100% = cells with rucaparib alone) 120% | viability ([8]; at 0.00488 µM, OCI-C5x cells, without rucaparib) 116% | viability ([8]; at 0.00488 µM, OCI-P5x cells, without rucaparib) 113% | viability ([8]; at 0.0195 µM, OCI-C5x cells, with rucaparib 10 µM, 100% = cells with rucaparib alone) 111% | viability ([8]; at 0.0195 µM, OCI-C5x cells, without rucaparib) 114% | viability ([8]; at 0.0195 µM, OCI-P5x cells, without rucaparib) 108% | viability ([8]; at 0.0781 µM, OCI-C5x cells, without rucaparib) 116% | viability ([8]; at 0.313 µM, OCI-C5x cells, with rucaparib 10 µM, 100% = cells with rucaparib alone) 102% | viability ([8]; at 0.313 µM, OCI-C5x cells, without rucaparib) 103%

CN1CCN(c2ccc(-c3cccc(CN4CCOCC4)c3)cc2NC(=O)c2c[nH]c(=O)cc2C(F)(F)F)CC1
inactive: outcome [1] | outcome [2] | outcome [3] | outcome [4]

C=CC(=O)N1CC/C(=C\c2ccc(F)c([N+](=O)[O-])c2)C(=O)/C(=C/c2ccc(F)c([N+](=O)[O-])c2)C1
active: AC50 [1] 0.0742 µM | AC50 [2] 0.059 µM | AC50 [3] 0.0934 µM | IC50 [4] 0.186 µM

CC(C)Oc1ccc(-c2nn([C@@H](C)c3oc4ccc(F)cc4c(=O)c3-c3cccc(F)c3)c3ncnc(N)c23)cc1F
inactive: outcome [1] | outcome [2] | outcome [3] | outcome [4]

O=C(NOCC(O)CO)c1ccc(F)c(F)c1Nc1ccc(I)cc1F (stereo not given)
2790: cell count [6, 11]
0.559: fold change [6, 10]
inactive: fold change [6, 9] 1.1 | z-score [7, 13] -0.718
2520: cell count [6, 12]
active: AC50 [1] 0.417 µM | AC50 [2] 0.525 µM | AC50 [3] 0.934 µM | AC50 [5] 0.166 µM
-0.702: z-score [7, 14]

Cc1[nH]c2ccc(F)cc2c1-c1nc2c3cccnc3c3ncccc3c2[nH]1
active: AC50 [1] 6.79 µM | AC50 [2] 1.35 µM | AC50 [3] 1.91 µM | IC50 [4] 2.7 µM

Cc1c(NC(=O)OCC2COCCN2)cn2ncnc(Nc3ccc4c(cnn4Cc4cccc(F)c4)c3)c12 (stereo not given)
4510: cell count [6, 11]
active: AC50 [1] 18.6 µM | AC50 [2] 23.5 µM | AC50 [3] 23.5 µM | AC50 [5] 20.9 µM
0.875: fold change [6, 10]
4340: cell count [6, 12]
inactive: fold change [6, 9] 1.04 | z-score [7, 13] -0.264
0.355: z-score [7, 14]

Cc1c(F)cccc1NC(=O)Nc1ccc(Cl)c(S(=O)(=O)[C@H]2CCCNC2)c1O
inactive: outcome [1] | outcome [2] | outcome [3] | outcome [4]

OC[C@H]1O[C@@H](S[C@@H]2O[C@H](CO)[C@H](O)[C@H](n3cc(-c4cccc(F)c4)nn3)[C@H]2O)[C@H](O)[C@@H](n2cc(-c3cccc(F)c3)nn2)[C@H]1O
inactive: outcome [1] | outcome [2] | outcome [3] | outcome [4]

O=C1CC(c2c[nH]c3ccc(F)cc23)C(=O)N1 (stereo not given)
inactive: outcome [1] | outcome [2] | outcome [3] | outcome [4]

Cc1c(F)ccc(C(=O)Nc2cc([N+](=O)[O-])ccc2N2CCN(C)CC2)c1Cl
inactive: outcome [2] | outcome [3] | outcome [4]
active: AC50 [1] 26.3 µM

Cc1ccc(Sc2ccccc2N2CCNCC2)c(C)c1
-1.42: z-score [7, 14]
5160: cell count [6, 12]
inactive: fold change [6, 9] 0.93 | z-score [7, 13] -0.442
active: AC50 [1] 11.8 µM | AC50 [2] 16.6 µM | AC50 [3] 10.5 µM | AC50 [5] 9.34 µM
4800: cell count [6, 11]
0.501: fold change [6, 10]
